We go through ten compounds from PubChem BioAssay (NCATS).

For test [1], the target named is Aldehyde dehydrogenase, mitochondrial (Homo sapiens) (UniProt P05091). Kind of test: qHTS for Inhibitors of the Aldehyde Dehydrogenase Family (ALDH2) Primary screen (AID 2061308). Note: nearly all actives have a fitted effect of over 55% in size. Note: potency is the fitted concentration of half-maximal effect.
In test [2] the target is Retinaldehyde dehydrogenase 3 (Homo sapiens) (UniProt P47895). Kind of test: qHTS for Inhibitors of the Aldehyde Dehydrogenase Family (ALDH1A3) Confirmatory screens (AID 2061311). Note: potency is the fitted concentration of half-maximal effect; nearly all actives have a fitted effect of over 60% in size. In general terms: qHTS replaces the single test concentration by a dilution series.
The target of test [3] is Aldehyde dehydrogenase 1A1 (Homo sapiens) (UniProt P00352). Kind of test: qHTS for Inhibitors of the Aldehyde Dehydrogenase Family (ALDH1A1) Confirmatory screens (AID 2061316). Note: potency is the fitted concentration of half-maximal effect; nearly all actives have a fitted effect of over 65% in size.
Test [4] concerns the target Retinaldehyde dehydrogenase 3 (Homo sapiens) (UniProt P47895). Kind of test: qHTS for Inhibitors of the Aldehyde Dehydrogenase Family (ALDH1A3) Primary screen (AID 2061315).
The target is the same in test [5]. Nature of the test: qHTS for Inhibitors of the Aldehyde Dehydrogenase Family (ALDH1A3) Validation screen (AID 2061312). Note: nearly all actives have a fitted effect of over 45% in size.

Inconclusive results are not listed. Activity calls are given as the source filed them. Calls come from the whole dose curve; as a rule, active = well fitted curve in the direction sought with a large enough effect; inconclusive = small, poorly fitted or top-dose-only effect, or another doubt; inactive = no such curve, though single readings can be large; an effect the other way counts as inactive or inconclusive.

As to `Cc1ccnc(NC(=S)N2CCN(c3ccc4ccccc4n3)CC2)c1`, the values for the Potency in test [1], in test [2] and in test [3] were 2.82 µM (active), 11.3 µM (active) and 3.18 µM (active), respectively.

Turning to `CCOC(=O)c1[nH]c2c(c1C)C(=O)CC(c1ccco1)C2` (configuration not stated), the Potency entry in test [1] and in test [4] was “inactive” in each case. Moreover, the Potency in test [2] is 12.7 µM (active); in test [3] it was 2.52 µM (active).

Regarding `Cc1cnc(-c2ccccc2N(C)C)nc1NCc1ccc(-c2cccnc2)cc1`, the Potency result in test [1] and in test [4] was “inactive” each time. The values for the Potency in test [2] and in test [3] were 3.55 µM (active) and 14.2 µM (active), respectively.

For the compound `N#CC(CCCN1CCC(O)(c2ccc(Cl)cc2)CC1)(c1ccccc1)c1ccccc1`, the Potency entry in test [1], in test [5] and in test [4] was “inactive” each time.

Consider `CNC(=O)c1ccccc1Nc1nc(Nc2ccc3c(c2OC)CCCC(N2CCN(CCO)CC2)C3)ncc1Cl` (configuration not stated), for which the Potency entry in test [1], in test [5] and in test [4] was “inactive” in each case.

For `COc1ccc(C2=NC(c3ccc(Cl)cc3)C(c3ccc(Cl)cc3)N2C(=O)N2CCNC(=O)C2)c(OC(C)C)c1` (configuration not stated), the Potency result in test [1], in test [5] and in test [4] was “inactive” each time.

With `O=C(Nc1ncc(SCCN2CCCC2)s1)C1(c2ccc(S(=O)(=O)C3CC3)cc2)CC1C1CCCCC1` (configuration not stated), the Potency result in test [1], in test [5] and in test [4] was “inactive” in each case.

As for `CCCSc1nc(N[C@@H]2C[C@H]2c2ccc(F)c(F)c2)c2nnn([C@@H]3C[C@H](OCCO)[C@@H](O)[C@H]3O)c2n1`, the Potency entry in test [1], in test [5] and in test [4] was “inactive” each time.

Turning to `C[C@@H]1C[C@H]2[C@@H]3C[C@H](F)C4=CC(=O)C=C[C@]4(C)[C@@]3(F)[C@@H](O)C[C@]2(C)[C@@]1(O)C(=O)CO`, the Potency entry in test [1], in test [5] and in test [4] was “inactive” in each case.

With `COc1ccc(NS(=O)(=O)c2sc3ccc(Cl)cc3c2C)cc1N1CCNCC1`, the Potency entry in test [1], in test [5] and in test [4] was “inactive” throughout.
